The supplement of paper PMC11732987, “Enantioselective OTUD7B fragment discovery through chemoproteomics screening and high-throughput optimisation” (Communications Chemistry, 2025)

Key:
Assay in all cases: log2 ratio of Biotin-Ahx-Ub-VS probe labelling (fragment/DMSO); higher = less target engagement (more negative = stronger competition), active = hit call of the paper (q ≤ 0.05, log2 ratio ≤ -1)
Conditions in all cases: compound concentration: 200 uM; treatment time: 3 h
USP19 = target: T1, USP19 (UniProt O94966)
T1 sequence (whole entry): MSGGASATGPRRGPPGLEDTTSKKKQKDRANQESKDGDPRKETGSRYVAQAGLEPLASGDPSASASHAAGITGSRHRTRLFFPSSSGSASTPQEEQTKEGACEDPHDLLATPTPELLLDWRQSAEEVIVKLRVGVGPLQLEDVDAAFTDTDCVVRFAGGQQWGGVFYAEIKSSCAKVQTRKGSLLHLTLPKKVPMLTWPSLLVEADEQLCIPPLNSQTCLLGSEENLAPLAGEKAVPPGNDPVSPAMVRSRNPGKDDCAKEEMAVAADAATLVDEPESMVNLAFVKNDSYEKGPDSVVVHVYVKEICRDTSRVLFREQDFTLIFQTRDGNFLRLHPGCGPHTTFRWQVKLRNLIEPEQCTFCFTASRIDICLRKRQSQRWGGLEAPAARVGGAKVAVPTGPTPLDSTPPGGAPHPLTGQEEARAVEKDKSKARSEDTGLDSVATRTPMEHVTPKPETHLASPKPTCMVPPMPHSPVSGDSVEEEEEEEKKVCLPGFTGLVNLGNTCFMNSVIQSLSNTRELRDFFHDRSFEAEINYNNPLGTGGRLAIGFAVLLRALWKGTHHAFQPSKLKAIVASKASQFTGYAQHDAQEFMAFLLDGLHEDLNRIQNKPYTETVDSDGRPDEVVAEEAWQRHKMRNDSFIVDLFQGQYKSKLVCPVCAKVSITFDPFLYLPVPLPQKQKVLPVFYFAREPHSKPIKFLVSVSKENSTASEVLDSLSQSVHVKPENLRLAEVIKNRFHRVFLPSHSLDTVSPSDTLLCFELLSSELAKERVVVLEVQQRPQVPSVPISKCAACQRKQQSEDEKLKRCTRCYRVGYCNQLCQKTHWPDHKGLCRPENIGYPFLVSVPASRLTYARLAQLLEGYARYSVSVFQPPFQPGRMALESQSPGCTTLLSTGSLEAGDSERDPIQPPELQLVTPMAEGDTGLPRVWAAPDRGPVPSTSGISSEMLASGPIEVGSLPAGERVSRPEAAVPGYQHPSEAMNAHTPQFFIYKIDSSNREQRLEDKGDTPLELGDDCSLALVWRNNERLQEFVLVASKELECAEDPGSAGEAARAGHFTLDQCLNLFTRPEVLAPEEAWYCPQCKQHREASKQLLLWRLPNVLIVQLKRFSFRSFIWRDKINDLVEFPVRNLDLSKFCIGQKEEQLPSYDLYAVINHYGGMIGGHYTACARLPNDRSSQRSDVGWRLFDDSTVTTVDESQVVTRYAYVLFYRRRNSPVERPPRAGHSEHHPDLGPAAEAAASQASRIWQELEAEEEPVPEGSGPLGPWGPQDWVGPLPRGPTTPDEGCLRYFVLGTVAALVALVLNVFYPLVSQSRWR
Procedure, shortened: (§1)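 Triplicate samples of HEK293T lysate, 495 µg each, received fragment at 200 µM or vehicle for 3 h, followed by Biotin-Ahx-Ub-VS (0.5 µM final) for 1 h. After NeutrAvidin enrichment of labelled DUBs and LysC/trypsin digestion, peptides were run by diaPASEF LC-MS/MS. The values are average log2 fragment/vehicle ratios from global-median-normalised Spectronaut label-free quantities, tested by unpaired t-test on proteins having ≥2 unique peptides.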

USP24 = USP24 (UniProt Q9UPU5)
Procedure, shortened: as §1

USP25 = target: T2, USP25 (UniProt Q9UHP3)
T2 sequence (whole entry): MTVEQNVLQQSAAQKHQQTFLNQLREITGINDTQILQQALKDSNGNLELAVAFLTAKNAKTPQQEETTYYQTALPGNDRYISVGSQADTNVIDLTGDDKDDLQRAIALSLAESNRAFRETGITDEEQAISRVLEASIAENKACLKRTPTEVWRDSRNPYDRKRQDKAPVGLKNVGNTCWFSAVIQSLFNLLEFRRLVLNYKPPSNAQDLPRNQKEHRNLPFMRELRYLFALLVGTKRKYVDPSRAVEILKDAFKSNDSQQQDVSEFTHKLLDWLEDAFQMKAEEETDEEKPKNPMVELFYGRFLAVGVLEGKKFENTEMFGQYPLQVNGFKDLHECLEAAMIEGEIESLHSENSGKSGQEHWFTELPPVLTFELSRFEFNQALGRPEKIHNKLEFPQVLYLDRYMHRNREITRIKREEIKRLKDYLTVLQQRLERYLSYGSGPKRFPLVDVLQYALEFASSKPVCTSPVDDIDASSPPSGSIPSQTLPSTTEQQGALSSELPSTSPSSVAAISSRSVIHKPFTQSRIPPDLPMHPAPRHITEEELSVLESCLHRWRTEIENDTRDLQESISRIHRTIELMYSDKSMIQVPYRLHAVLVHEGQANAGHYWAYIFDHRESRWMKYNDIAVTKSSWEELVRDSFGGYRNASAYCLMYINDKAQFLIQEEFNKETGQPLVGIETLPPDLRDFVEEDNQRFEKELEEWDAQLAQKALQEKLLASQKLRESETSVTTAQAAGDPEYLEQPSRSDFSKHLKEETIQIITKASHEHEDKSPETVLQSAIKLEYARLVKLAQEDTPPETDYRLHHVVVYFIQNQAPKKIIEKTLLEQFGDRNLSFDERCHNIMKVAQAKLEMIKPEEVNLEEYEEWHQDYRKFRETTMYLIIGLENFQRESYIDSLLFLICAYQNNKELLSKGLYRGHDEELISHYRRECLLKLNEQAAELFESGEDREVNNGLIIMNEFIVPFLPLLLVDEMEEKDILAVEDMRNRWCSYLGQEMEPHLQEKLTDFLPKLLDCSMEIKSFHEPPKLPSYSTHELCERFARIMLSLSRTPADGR
Procedure, shortened: as §1

USP28 = target: T3, USP28 (UniProt Q96RU2)
T3 sequence (whole entry): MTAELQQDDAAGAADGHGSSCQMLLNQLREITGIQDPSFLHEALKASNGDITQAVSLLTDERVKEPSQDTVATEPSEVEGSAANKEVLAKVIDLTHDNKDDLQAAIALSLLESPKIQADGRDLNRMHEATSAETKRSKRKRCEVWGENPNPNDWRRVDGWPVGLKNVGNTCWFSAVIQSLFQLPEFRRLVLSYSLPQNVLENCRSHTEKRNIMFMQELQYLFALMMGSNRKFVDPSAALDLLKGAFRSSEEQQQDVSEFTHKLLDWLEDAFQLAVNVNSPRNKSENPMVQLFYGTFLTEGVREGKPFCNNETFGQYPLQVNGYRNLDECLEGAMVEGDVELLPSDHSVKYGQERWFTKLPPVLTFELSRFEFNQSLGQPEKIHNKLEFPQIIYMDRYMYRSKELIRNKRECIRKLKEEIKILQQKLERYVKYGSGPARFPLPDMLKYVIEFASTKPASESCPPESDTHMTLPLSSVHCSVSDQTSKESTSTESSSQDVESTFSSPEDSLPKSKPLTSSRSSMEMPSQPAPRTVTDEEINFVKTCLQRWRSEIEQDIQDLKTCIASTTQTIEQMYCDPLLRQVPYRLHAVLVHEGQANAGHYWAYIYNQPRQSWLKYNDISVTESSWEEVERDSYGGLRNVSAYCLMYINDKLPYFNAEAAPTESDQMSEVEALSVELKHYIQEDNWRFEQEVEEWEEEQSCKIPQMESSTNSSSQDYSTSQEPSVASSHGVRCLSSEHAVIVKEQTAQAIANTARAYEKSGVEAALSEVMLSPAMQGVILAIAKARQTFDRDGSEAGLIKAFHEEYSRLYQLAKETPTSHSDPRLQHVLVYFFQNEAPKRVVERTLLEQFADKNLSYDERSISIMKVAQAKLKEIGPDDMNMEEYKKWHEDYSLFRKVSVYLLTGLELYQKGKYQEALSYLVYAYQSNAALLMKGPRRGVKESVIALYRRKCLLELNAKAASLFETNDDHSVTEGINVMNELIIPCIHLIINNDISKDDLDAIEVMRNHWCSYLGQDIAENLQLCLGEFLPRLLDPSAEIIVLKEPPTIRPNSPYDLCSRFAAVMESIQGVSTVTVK
Procedure, shortened: as §1

Measured: log2 ratio of Biotin-Ahx-Ub-VS probe labelling

Chain of USP24 (Q9UPU5 whole entry): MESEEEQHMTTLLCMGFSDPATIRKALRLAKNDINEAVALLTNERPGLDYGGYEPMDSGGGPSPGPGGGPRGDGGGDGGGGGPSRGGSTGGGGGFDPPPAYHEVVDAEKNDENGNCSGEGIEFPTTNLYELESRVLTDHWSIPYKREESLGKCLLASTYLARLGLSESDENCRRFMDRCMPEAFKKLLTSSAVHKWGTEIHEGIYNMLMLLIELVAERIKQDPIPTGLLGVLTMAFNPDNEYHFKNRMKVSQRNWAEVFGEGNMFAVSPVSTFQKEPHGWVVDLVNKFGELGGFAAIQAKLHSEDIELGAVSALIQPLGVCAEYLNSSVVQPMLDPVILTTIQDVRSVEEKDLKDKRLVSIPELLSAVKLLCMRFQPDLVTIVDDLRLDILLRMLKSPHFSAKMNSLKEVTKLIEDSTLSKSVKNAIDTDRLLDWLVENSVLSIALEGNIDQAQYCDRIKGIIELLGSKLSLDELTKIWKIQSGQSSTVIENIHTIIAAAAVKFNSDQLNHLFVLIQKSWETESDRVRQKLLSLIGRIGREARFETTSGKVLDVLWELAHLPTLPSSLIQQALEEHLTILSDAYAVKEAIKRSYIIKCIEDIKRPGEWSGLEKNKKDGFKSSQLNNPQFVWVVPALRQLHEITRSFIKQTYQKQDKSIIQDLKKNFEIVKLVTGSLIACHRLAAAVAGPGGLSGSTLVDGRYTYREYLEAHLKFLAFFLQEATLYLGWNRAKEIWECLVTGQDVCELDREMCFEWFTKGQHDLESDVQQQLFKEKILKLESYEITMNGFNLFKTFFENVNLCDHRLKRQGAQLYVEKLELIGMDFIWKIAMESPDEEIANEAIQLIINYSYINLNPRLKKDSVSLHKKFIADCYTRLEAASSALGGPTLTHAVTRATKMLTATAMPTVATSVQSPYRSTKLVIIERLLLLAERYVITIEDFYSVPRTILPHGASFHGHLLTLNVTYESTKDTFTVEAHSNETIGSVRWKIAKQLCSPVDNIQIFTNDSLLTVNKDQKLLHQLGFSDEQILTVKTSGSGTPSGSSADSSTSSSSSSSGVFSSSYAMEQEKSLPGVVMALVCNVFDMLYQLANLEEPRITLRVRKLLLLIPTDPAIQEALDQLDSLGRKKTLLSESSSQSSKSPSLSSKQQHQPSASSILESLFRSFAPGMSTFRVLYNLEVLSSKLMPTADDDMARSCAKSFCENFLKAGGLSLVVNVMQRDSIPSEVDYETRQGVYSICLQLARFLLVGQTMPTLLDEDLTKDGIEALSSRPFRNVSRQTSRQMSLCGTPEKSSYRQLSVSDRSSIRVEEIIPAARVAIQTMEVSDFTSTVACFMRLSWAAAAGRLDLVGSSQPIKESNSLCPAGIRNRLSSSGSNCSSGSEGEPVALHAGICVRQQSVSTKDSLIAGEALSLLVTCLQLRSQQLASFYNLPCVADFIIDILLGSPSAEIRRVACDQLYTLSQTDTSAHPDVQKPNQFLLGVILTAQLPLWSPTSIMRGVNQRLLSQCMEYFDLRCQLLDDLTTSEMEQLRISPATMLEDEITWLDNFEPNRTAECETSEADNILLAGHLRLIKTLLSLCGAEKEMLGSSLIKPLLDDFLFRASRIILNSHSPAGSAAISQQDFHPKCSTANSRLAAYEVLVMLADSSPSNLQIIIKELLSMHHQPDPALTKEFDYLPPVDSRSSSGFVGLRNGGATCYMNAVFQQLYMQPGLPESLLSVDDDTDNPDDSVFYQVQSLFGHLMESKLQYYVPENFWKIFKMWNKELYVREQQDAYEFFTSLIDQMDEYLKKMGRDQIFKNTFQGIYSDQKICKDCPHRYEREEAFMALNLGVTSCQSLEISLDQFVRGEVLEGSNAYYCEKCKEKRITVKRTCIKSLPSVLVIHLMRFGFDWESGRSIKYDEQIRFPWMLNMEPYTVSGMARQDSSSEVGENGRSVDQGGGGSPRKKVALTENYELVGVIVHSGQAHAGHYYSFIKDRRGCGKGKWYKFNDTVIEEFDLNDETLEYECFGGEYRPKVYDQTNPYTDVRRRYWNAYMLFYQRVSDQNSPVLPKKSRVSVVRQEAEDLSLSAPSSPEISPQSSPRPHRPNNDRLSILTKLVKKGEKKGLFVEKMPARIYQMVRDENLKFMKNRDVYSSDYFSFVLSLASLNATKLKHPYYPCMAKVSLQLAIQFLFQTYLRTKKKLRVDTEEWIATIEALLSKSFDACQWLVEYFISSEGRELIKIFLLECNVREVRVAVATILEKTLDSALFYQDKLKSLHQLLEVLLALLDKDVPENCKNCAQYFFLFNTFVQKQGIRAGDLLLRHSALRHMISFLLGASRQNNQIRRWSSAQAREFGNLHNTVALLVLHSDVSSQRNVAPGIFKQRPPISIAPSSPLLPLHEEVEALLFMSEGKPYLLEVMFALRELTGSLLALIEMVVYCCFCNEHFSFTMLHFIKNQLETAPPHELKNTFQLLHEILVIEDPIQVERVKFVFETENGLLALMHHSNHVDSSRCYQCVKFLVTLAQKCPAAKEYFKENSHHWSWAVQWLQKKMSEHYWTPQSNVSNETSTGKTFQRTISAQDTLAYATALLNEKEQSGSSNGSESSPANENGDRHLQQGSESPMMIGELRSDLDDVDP

O=C(CCl)N1CCC(S(=O)(=O)c2ccc(F)cc2)CC1
inactive: USP19 -0.376 | USP24 -0.346 | USP25 -0.444 | USP28 -0.572
